Laboratory results: PubChem BioAssay (NCI)
This is part of a sample that, as a whole, favours compounds with a hit. Of some 79,000 tested, about 15% had one in any assay. Activity calls are given as the source filed them. Cut-off read from the data, not from the text of the source: active = growth inhibition above about 70%; inactive = the rest.

Columns and labels:
[1] = NCI Yeast Anticancer Drug Screen. Data for the rad52 strain (AID 147);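 note: 0% = growth of vehicle-treated control cultures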; settings: S. cerevisiae rad52 mutant growth inhibition, stronger effect = higher value
Procedure, shortened: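 Screen used a yeast mutant impaired in DNA repair. After compound exposure, growth was measured. Values reflect inhibition compared with vehicle-treated cells.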

[2] = NCI Yeast Anticancer Drug Screen. Data for the rad50 strain (AID 155);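 note: 0% = growth of vehicle-only cultures of the same strain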; settings: S. cerevisiae rad50 strain growth inhibition, stronger effect = higher value
Procedure, shortened: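 Inhibition values express reduced yeast growth in compound-treated cultures relative to vehicle-treated controls.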

[3] = NCI Yeast Anticancer Drug Screen. Data for the mec2-1 strain (AID 157); settings: S. cerevisiae mec2-1 strain, stronger effect = higher value
Procedure, shortened: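 Readout is yeast growth inhibition, normalised to vehicle-treated controls, in the mec2-1 strain exposed to compound.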

[4] = NCI Yeast Anticancer Drug Screen. Data for the sgs1 mgt1 strain (AID 161);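 note: 0% = growth of cultures given vehicle only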; settings: S. cerevisiae sgs1 mgt1 strain, stronger effect = higher value
Procedure, shortened: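 Compounds are added to genetically altered yeast, and growth is compared with cultures given vehicle alone to give percent inhibition.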

[5] = NCI Yeast Anticancer Drug Screen. Data for the CLN2oe strain (AID 163);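 note: 0% = growth of vehicle-only control cultures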; settings: S. cerevisiae CLN2oe strain, stronger effect = higher value
Procedure, shortened: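 Values reflect how much compound exposure reduced yeast growth, referenced to vehicle-exposed cells. Assay organism is a strain with a defined genetic change affecting cell-cycle control.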

[6] = NCI Yeast Anticancer Drug Screen. Data for the cln2 rad14 strain (AID 165);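 note: 0% = growth equal to vehicle treated cultures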; settings: S. cerevisiae cln2 rad14 strain, stronger effect = higher value
Procedure, shortened: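 Relative to vehicle controls, growth inhibition of compound-treated cln2 rad14 yeast was recorded.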

[7] = NCI Yeast Anticancer Drug Screen. Data for the bub3 strain (AID 167); settings: S. cerevisiae bub3 mutant strain, stronger effect = higher value
Procedure, shortened: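 Steps: expose the mutant yeast strain to compound; grow alongside vehicle-treated cultures; measure growth; express inhibition against the vehicle cultures.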

[8] = NCI Yeast Anticancer Drug Screen. Data for the wt2 strain (AID 169);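 note: 0% = growth of vehicle-treated yeast cultures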; settings: S. cerevisiae wt2 strain growth inhibition, stronger effect = higher value
Procedure, shortened: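 Values express reduction in yeast growth under compound treatment, referenced to vehicle-treated cells.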

[9] = NCI Yeast Anticancer Drug Screen. Data for the mlh1 strain (AID 171);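 note: 0% = growth of vehicle-treated control cultures of the same strain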; settings: S. cerevisiae mlh1 strain growth inhibition, stronger effect = higher value
Procedure, shortened: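 Steps: expose the defined-mutant yeast strain to compound; expose a parallel culture to vehicle; measure growth; express compound effect as inhibition relative to the vehicle culture.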

[10] = NCI Yeast Anticancer Drug Screen. Data for the sgs1 strain (AID 173);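 note: 0% = growth of vehicle-only control cultures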; settings: S. cerevisiae sgs1 mutant, stronger effect = higher value
Procedure, shortened: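 Treat defined-mutant yeast with compound; measure growth; calculate inhibition relative to vehicle-treated cells.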

[11] = NCI Yeast Anticancer Drug Screen. Data for the mlh1 rad18 strain (AID 175); settings: S. cerevisiae mlh1 rad18 strain growth inhibition, stronger effect = higher value
Procedure, shortened: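 Test agents were incubated with a yeast strain of defined genotype (DNA damage repair defect). Inhibition of growth was derived by comparison with vehicle-exposed cultures.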

[12] = NCI Yeast Anticancer Drug Screen. Data for the rad18 strain (AID 177); settings: S. cerevisiae rad18 mutant growth inhibition, stronger effect = higher value
Procedure, shortened: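 A genetically defined yeast mutant impaired in DNA damage repair was treated with test compounds, then its growth was measured against cultures receiving vehicle alone.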

[13] = NCI Yeast Anticancer Drug Screen. Data for the rad50EPP+ strain (AID 151);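 note: 0% = growth of vehicle-treated control cultures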; settings: S. cerevisiae rad50 mutant strain, stronger effect = higher value
Procedure, shortened: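 Exposing the rad50EPP+ strain to each compound, growth was compared with vehicle-only cultures to give inhibition.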

[14] = NCI Yeast Anticancer Drug Screen. Data for the mgt1 strain (AID 153); settings: S. cerevisiae mgt1 mutant growth inhibition, stronger effect = higher value
Procedure, shortened: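 Genetically defined yeast (mgt1) treated with compound; inhibition of growth expressed against vehicle-treated controls.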

[15] = NCI Yeast Anticancer Drug Screen. Data for the rad14 strain (AID 159);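 note: 0% = growth of vehicle-treated control cultures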; settings: S. cerevisiae rad14 strain growth inhibition, stronger effect = higher value
Procedure, shortened: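 A mutant yeast strain defective in DNA damage repair is treated with compound; inhibition of its growth is scored against untreated, vehicle-exposed cultures.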

[16] = NCI Yeast Anticancer Drug Screen. Data for the wt1 strain (AID 149);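 note: 0% = growth of vehicle-treated wt1 cultures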; settings: S. cerevisiae wt1 strain (SPY 50644) growth inhibition, stronger effect = higher value
Procedure, shortened: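 Compounds are added to wt1 yeast cultures. Growth is then measured. Inhibition is expressed relative to vehicle-treated controls.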

[17] = at 5.0 µM (retest, dose inferred, filed as 0.5)
[18] = at 50.0 µM (retest, dose inferred, filed as 5.0)

Measured: growth inhibition

COc1ccccc1N=NC(C(=O)c1ccccc1)C(=O)c1ccccc1
inactive: [1]; at 1.2 µM 3% | [1]; at 3.7 µM 22% | [1]; at 11.0 µM 16% | [2]; at 1.2 µM -50% | [2]; at 3.7 µM -50% | [2]; [17] 34% | [2]; at 11.0 µM -16% | [3]; at 1.2 µM -57% | [3]; at 3.7 µM -31% | [3]; [17] -3% | [3]; at 11.0 µM -25% | [4]; [17] 22% | [5]; at 1.2 µM 16% | [5]; at 3.7 µM -5% | [5]; at 11.0 µM -4% | [6]; [17] 10% | [7]; at 1.2 µM 4% | [7]; at 3.7 µM -17% | [7]; [17] 5% | [7]; at 11.0 µM 17% | [8]; at 1.2 µM -10% | [8]; at 3.7 µM 5% | [8]; at 11.0 µM -6% | [9]; at 1.2 µM -25% | [9]; at 3.7 µM -27% | [9]; at 11.0 µM -1% | [10]; at 1.2 µM -37% | [10]; at 3.7 µM -6% | [10]; at 11.0 µM -4% | [11]; [17] -7% | [12]; at 1.2 µM -5% | [12]; at 3.7 µM 10% | [12]; at 11.0 µM 9%
active: [1]; at 33.0 µM 97% | [1]; at 100.0 µM 97% | [2]; at 33.0 µM 96% | [2]; [18] 96% | [2]; at 50.0 µM 93.4% | [2]; at 100.0 µM 96% | [3]; at 33.0 µM 91% | [3]; [18] 96% | [3]; at 50.0 µM 94.5% | [3]; at 100.0 µM 97% | [4]; [18] 95% | [4]; at 50.0 µM 93.7% | [5]; at 33.0 µM 94% | [5]; at 100.0 µM 97% | [6]; [18] 95% | [6]; at 50.0 µM 88.8% | [7]; at 33.0 µM 95% | [7]; [18] 97% | [7]; at 50.0 µM 92.5% | [7]; at 100.0 µM 97% | [8]; at 33.0 µM 92% | [8]; at 100.0 µM 97% | [9]; at 33.0 µM 94% | [9]; at 100.0 µM 96% | [10]; at 33.0 µM 96% | [10]; at 100.0 µM 96% | [11]; [18] 97% | [11]; at 50.0 µM 92.5% | [12]; at 33.0 µM 96% | [12]; at 100.0 µM 98%

CCCCCCCCCCC1CCC(=O)O1 (centres undefined)
active: [1]; at 100.0 µM 99% | [14]; at 100.0 µM 100% | [2]; at 50.0 µM 97.2% | [2]; at 100.0 µM 99% | [3]; at 50.0 µM 98.8% | [3]; at 100.0 µM 99% | [15]; at 100.0 µM 99% | [4]; at 50.0 µM 91.2% | [5]; at 100.0 µM 98% | [6]; at 50.0 µM 97.7% | [7]; at 50.0 µM 91.3% | [7]; at 100.0 µM 99% | [8]; at 100.0 µM 99% | [10]; at 100.0 µM 99% | [11]; at 50.0 µM 92.2% | [12]; at 100.0 µM 97%
inactive: [1]; at 1.2 µM -2% | [1]; at 3.7 µM -2% | [1]; at 11.0 µM -1% | [1]; at 33.0 µM 4% | [13]; at 1.2 µM -2% | [13]; at 3.7 µM 3% | [13]; at 11.0 µM 11% | [13]; at 33.0 µM 22% | [13]; at 100.0 µM 38% | [14]; at 1.2 µM -2% | [14]; at 3.7 µM -1% | [14]; at 11.0 µM 0% | [14]; at 33.0 µM 8% | [2]; at 1.2 µM -1% | [2]; at 3.7 µM -46% | [2]; [17] -2% | [2]; at 11.0 µM 16% | [2]; at 33.0 µM 12% | [2]; [18] 50% | [3]; at 1.2 µM -1% | [3]; at 3.7 µM -2% | [3]; [17] 5% | [3]; at 11.0 µM 0% | [3]; at 33.0 µM 8% | [3]; [18] 27% | [15]; at 1.2 µM 1% | [15]; at 3.7 µM 3% | [15]; at 11.0 µM 7% | [15]; at 33.0 µM 15% | [4]; [17] 6% | [4]; [18] 13% | [5]; at 1.2 µM 0% | [5]; at 3.7 µM 1% | [5]; at 11.0 µM 7% | [5]; at 33.0 µM 5% | [6]; [17] 2% | [6]; [18] 15% | [7]; at 1.2 µM -3% | [7]; at 3.7 µM 0% | [7]; [17] 3% | [7]; at 11.0 µM 0% | [7]; at 33.0 µM 0% | [7]; [18] 9% | [8]; at 1.2 µM -1% | [8]; at 3.7 µM 8% | [8]; at 11.0 µM 0% | [8]; at 33.0 µM 4% | [10]; at 1.2 µM -1% | [10]; at 3.7 µM 1% | [10]; at 11.0 µM 3% | [10]; at 33.0 µM 20% | [11]; [17] -3% | [11]; [18] 69% | [12]; at 1.2 µM -1% | [12]; at 3.7 µM 1% | [12]; at 11.0 µM -1% | [12]; at 33.0 µM 7%

N#Cc1c(N)[nH]c2ccc(Sc3ccccc3)cc12
inactive: [16]; at 1.2 µM 1% | [16]; at 3.7 µM 5% | [16]; at 11.0 µM 1% | [13]; at 1.2 µM 3% | [13]; at 3.7 µM 6% | [13]; at 11.0 µM 19% | [13]; at 33.0 µM 33% | [13]; at 100.0 µM 51% | [14]; at 1.2 µM -1% | [14]; at 3.7 µM -2% | [14]; at 11.0 µM 9% | [2]; at 1.2 µM 1% | [2]; at 3.7 µM 0% | [2]; [17] -3% | [2]; at 11.0 µM 23% | [2]; [18] 44% | [2]; at 50.0 µM 46.1% | [3]; at 1.2 µM -2% | [3]; at 3.7 µM 2% | [3]; [17] -22% | [3]; at 11.0 µM 6% | [3]; [18] -6% | [3]; at 50.0 µM 62.8% | [15]; at 1.2 µM 1% | [15]; at 3.7 µM 4% | [15]; at 11.0 µM 7% | [4]; [17] -3% | [4]; [18] 40% | [4]; at 50.0 µM 52.9% | [5]; at 1.2 µM -6% | [5]; at 3.7 µM -22% | [5]; at 11.0 µM 12% | [6]; [17] -3% | [6]; [18] 14% | [6]; at 50.0 µM -0.8% | [7]; at 1.2 µM -5% | [7]; at 3.7 µM -6% | [7]; [17] 12% | [7]; at 11.0 µM 6% | [7]; [18] 51% | [7]; at 50.0 µM 52.4% | [8]; at 1.2 µM 0% | [8]; at 3.7 µM 1% | [8]; at 11.0 µM 4% | [9]; at 1.2 µM -1% | [9]; at 3.7 µM 3% | [9]; at 11.0 µM 11% | [10]; at 1.2 µM -3% | [10]; at 3.7 µM 5% | [10]; at 11.0 µM 23% | [11]; [17] 19% | [12]; at 1.2 µM 12% | [12]; at 3.7 µM 37%
active: [16]; at 33.0 µM 82% | [16]; at 100.0 µM 93% | [14]; at 33.0 µM 96% | [14]; at 100.0 µM 97% | [2]; at 33.0 µM 93% | [2]; at 100.0 µM 96% | [3]; at 33.0 µM 93% | [3]; at 100.0 µM 97% | [15]; at 33.0 µM 95% | [15]; at 100.0 µM 97% | [5]; at 33.0 µM 95% | [5]; at 100.0 µM 96% | [7]; at 33.0 µM 93% | [7]; at 100.0 µM 96% | [8]; at 33.0 µM 92% | [8]; at 100.0 µM 96% | [9]; at 33.0 µM 96% | [9]; at 100.0 µM 97% | [10]; at 33.0 µM 95% | [10]; at 100.0 µM 97% | [11]; [18] 85% | [11]; at 50.0 µM 70.5% | [12]; at 11.0 µM 87% | [12]; at 33.0 µM 95% | [12]; at 100.0 µM 96%
